Test results reported in PubChem BioAssay (EPA / NIEHS).
Where “and” joins values, the source holds several entries; their conditions need not be identical. Equal values may be shown once. Records with an inconclusive call do not appear. Calls of active or inactive are those of the source. How the source made its calls: active means hit-call score of the fitted dose curve at least 0.9, where 1 is the maximum; inconclusive means response in the unintended direction; inactive means score below 0.9.

Target: zebrafish Thyroid Hormone Receptor beta (TRb), thrb (gene 30607) (UniProt Q9PVE4)
Experiment: ATG_zfTRb_XSP2: Attagene TRANS-FACTORIAL Multi-Species (XSP1) HepG2 Assay for zebrafish Thyroid Hormone Receptor beta (TRb) (AID 2283836);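 on AC50: potency for induction of reporter signal above DMSO so agonist direction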
Description: ATG_XSP2_multi-species_TRANS is a cell-based, multiplexed assay created by modifying the existing Attagene TRANS-FACTORIAL system to include a panel of nuclear receptors from some or all the following species: human (Homo sapiens), mouse (Mus musculus), frog (Xenopus laevis), zebrafish (Danio rerio), chicken (Gallus gallus), and turtle (Chrysemys picta). The ECOTOX-FACTORIAL format uses HepG2, a human liver cell line, with measurements taken at 24 hours after chemical dosing in a 24-well plate. Xsp2 included 3 nM 6-alpha-fluorotestosterone and 1.5 nM norgestrel to stimulate the androgen receptor.ATG_zfTRb_XSP2 is one of 29 assay components measured or calculated from the ATG_XSP2_multi-species_TRANS assay. It is designed to make measurements of mRNA induction, a form of inducible reporter, as detected with fluorescence intensity signals by Reverse transcription polymerase chain reaction (RT-PCR) and Capillary electrophoresis technology.The assay endpoint ATG_zfTRb_XSP2 was analyzed in the positive analysis fitting direction relative to DMSO as the negative control and baseline of activity. Using a type of inducible reporter, measures of mRNA for gain-of-signal activity can be used to understand the reporter gene at the transcription factor-level as they relate to the gene TR. Furthermore, this assay endpoint can be referred to as a primary readout, because this assay has produced multiple assay endpoints where this one serves a reporter gene function. To generalize the intended target to other relatable targets, this assay endpoint is annotated to the nuclear receptor intended target family, where the subfamily is non-steroidal.
Human liver HepG2 cells are transiently transfected with multiple reporter transcription units (MRTUs) in 6-well plates using FuGene 6 reagent (Roche; 3 ml FuGene/1 mg DNA). The MRTU constructs are regulated by a cis-regulating element (promoter). […] A major difference between the CIS and TRANS system is that in CIS activities of endogenous TFs are measured, whereas the TRANS assay evaluates changes in activities of exogenous, chimeric NR-Gal4 proteins. […] At the end of 24 hour incubation, total RNA was isolated using TriZol reagent (Invitrogen). The isolated RNA is then reverse-transcribed using oligo(dT) primer and Mo-MLV reverse transcriptase (Invitrogen) with DNAse I (Ambion) treatment for 30 min. The one-tenth of the produced cDNA was amplified by PCR using Taq DNA polymerase (Invitrogen) and two reporter sequence-specific primers. The PCR products were fluorescently labeled by primer extension with 6-arboxyfluorescein (6-FAM) 5'-labeled reporter sequence-specific primer (2 min at 95 C, 20 s at 68 C and 10 min at 72 C) and these products were digested with 5U of HpaI (New England Biolabs) for 2h at 37 C. The fragments were purified using Qiaquick PCR columns (Qiagen), analyzed on an ABI 3130xL genetic analyzer (Applied Biosystems) with peak positions identified by using a set of X-rhodamine (ROX)-labeled MapMarker1000 molecular weight standards (BioVentures). The raw capillary electrophoresis data was processed using Attagraph software (Attagene).

zebrafish Thyroid Hormone Receptor beta (TRb), thrb (gene 30607), sequence (Q9PVE4 whole entry, looked up): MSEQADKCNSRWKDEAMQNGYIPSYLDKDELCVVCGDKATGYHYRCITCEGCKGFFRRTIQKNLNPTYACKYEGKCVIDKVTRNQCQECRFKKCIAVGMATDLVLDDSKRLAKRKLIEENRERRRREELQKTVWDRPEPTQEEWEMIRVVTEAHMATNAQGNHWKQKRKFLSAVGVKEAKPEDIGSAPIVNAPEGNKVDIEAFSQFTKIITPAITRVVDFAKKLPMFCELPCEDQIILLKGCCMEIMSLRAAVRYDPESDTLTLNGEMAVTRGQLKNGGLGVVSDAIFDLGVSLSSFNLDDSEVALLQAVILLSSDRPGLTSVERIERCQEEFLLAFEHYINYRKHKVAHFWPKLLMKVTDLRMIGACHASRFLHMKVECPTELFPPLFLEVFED

Structure (SMILES) | outcome | AC50
CC[C@H](c1ccc(O)cc1)[C@@H](CC)c1ccc(O)cc1 | inactive | –
c1ccc2c(c1)ccc1ccccc12 | inactive | –
C#C[C@]1(O)CC[C@H]2[C@@H]3CCC4=CC(=O)CC[C@@H]4[C@H]3CC[C@@]21C | inactive | –
CCC(C)(C)C1CCC(O)CC1 (stereo not given) | inactive | –
CCCOC(=O)c1ccc(O)cc1 | inactive | –
O=c1c(-c2ccc(O)cc2)coc2cc(O)ccc12 | inactive | –
Cc1oc(-c2ccccc2)nc1CCOc1ccc(C[C@H](Nc2ccccc2C(=O)c2ccccc2)C(=O)O)cc1 | inactive | –
CCC(=C(c1ccc(O)cc1)c1ccc(OCCN(C)C)cc1)c1ccccc1 | inactive | –
Oc1cc2ccccc2c2ccccc12 | – | 33.4 µM (active)
O=C(O)Cc1cc(I)c(Oc2cc(I)c(O)c(I)c2)c(I)c1 | – | 45.5 nM (active) and 14.4 nM (active)
